# According to the supplement of paper PMC12632987:
# T1: FBXL12, Q9NXK8
# T1 chain: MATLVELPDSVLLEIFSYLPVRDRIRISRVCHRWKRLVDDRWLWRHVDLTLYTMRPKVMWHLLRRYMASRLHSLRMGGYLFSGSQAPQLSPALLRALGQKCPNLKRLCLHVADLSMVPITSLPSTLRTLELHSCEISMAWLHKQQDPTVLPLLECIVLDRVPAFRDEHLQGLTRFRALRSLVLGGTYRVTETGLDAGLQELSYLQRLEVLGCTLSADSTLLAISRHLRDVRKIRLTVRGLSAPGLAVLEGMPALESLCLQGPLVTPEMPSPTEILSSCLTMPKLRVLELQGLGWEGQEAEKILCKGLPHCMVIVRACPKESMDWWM
# B1: FBXL12_hotspot_9_121 (protein)
# chain: RIVVIRQFIESEEEVGPTVRRAVAYARAAADAGWRVIIVISAASPEVAEAARRVLEEELGEEVAELRARGARIVVTSSREEAERKKAELLEAALAEEDAA
# B2: FBXL12_hotspot_9_120 (protein)
# chain: RIVVIHEFLESLEDVGPRLTRAVDIAETAADAGWKVILVFSAASPEVAAAARRYLAEELGERVAALEARGAVIRVAESREEAERIKRELLEEALREEDEA
# B3: FBXL12_hotspot_9_125 (protein)
# chain: RHVIISVTARTEEELREKIDRALDYAEAAAAAGWKVHLIVSGLSPELLAAAKELLATEHAERVAALKAAGAEIHLKETVEEGEALKAEILAEIEEEAERE
# B4: FBXL12_hotspot_9_122 (protein)
# chain: RIVVISEFVESPEEVEPVVRRAVEYAEAAAAAGWRVIIVIAAASPEVAEHARRVLEERFGERVARLRAAGARIEVRASREEAERAKRELLEEALAEEDAA
# B5: FBXL12_hotspot_9_117 (protein)
# chain: KTVIIGVVAATPEAARSTLAVAREIARGLAEAGIKVHVIMAASSEETREEVLAIFREAGAEIQAELADKGVKVRVAETMEEYERLKAEVLEEIDREEEEE
# B6: FBXL12_hotspot_9_112 (protein)
# chain: MTVILGVYAETEEELRRKLERALEYAEAALEAGWEVHIVVGAATPELAEAARRLLEEELGERVAELRARGAVIRVEETFEAARARREEIREEIERRAEEE
# B7: FBXL12_hotspot_9_118 (protein)
# chain: RVLVISEYVRSEAEVEPAIARALAYARAAADAGWRVIVVISAASPAIAAHARRLLATRYGEEVAELRARGARIVVRDSRAAAEAEKARLLAEALAAEDAA
# B8: FBXL12_hotspot_9_124 (protein)
# chain: MHVIISQYAETEEEARRQIERALEYAKAAAEAGWKVTVIFSASTEELKEFIEELLETEYAEEVAELKAKGVEIHVVETEEEAERLKEEILEEIEEEAEEE
# B9: FBXL12_hotspot_9_114 (protein)
# chain: RVLVLSFFAETREEAERELARMEEWARAALAAGWDVLIVVAAATEEVAAHARELLARMEAALRAAYPDRRVRVAVALTREAAAAAKAALLAELLAEADAA
# B10: FBXL12_hotspot_9_115 (protein)
# chain: RTILVVASANTVERVRSTLETALKISIGLAEAGHKVILLIAAATEEVLEKAKELLETELKPLVEKLKELGVEVKEPVLYEEAEPLKEEILEEIDEEEEEE
# B11: FBXL12_hotspot_9_116 (protein)
# chain: KTVVVLARALRVETVESTLRTALEIAIGLAKAGVKVHLVIGAADEEVLAKARELLATRLAPLVEEARALGVEVHEPALYEEAEALVEEILEEIDEEEEEE
# B12: FBXL12_hotspot_9_119 (protein)
# chain: KVLVIYERIENPEDVEPAIERAIEYARAAAEAGWKVIVVFSAANPEIAEHTRRLLETRFGEEVAELEARGARIVVRDNEEEAEETKERLLREALEEEDRE
# B13: FBXL12_hotspot_9_113 (protein)
# chain: RILVLSAFAETKEEAEEKLARIREWARAAAAAGWDVIIVVAASTEEVAEYARRLLEELEAELRAAYPDVRVRVDVRLTREEAEETKARLLAEALEEEDRR
# B14: FBXL12_hotspot_134_9 (protein)
# chain: RTVVVIVSANGVSDAQARAAVDRAETIIAGLRAAGHRVLFVLVLSLADAAVGDALVARARAAAAAHGAEVVAAENVPAADFEAVLAAARARALARLDELE
# B15: FBXL12_hotspot_9_123 (protein)
# chain: MIVVIRENVKREEDIEPALRRAVAYAEAAAEAGWRVILVFSASSEELKEKAKEILETKLGERVARLKARGARIVVTATEEEAERKKRELLEEALREEDEA
# B16: FBXL12_hotspot_127_8 (protein)
# chain: SDIEVRVSVPTYQSYRYAVAILLEMLKIDVKNGGKNVEKLLEQLKALMEDAAKHLPKEDVLELLDEAIKSLKELKKESPEHKELFDKAIKYLEKLRKEVE
# Biological target: T1, FBXL12, Q9NXK8
# Test: median log2 fold change of GCK-ALFA target abundance (FLAG IP / Myc IP barcode read proportion) (log2 ratio); each designed protein is fused to an ALFA-tag nanobody in HEK293 cells to bring the named protein to FLAG-tagged glucokinase (GCK); Myc marks an untargeted standard; higher = target protein stabilised (more abundant)
# Conditions: target protein: 3xFLAG-MCP-GCK-ALFA reporter; HEK293 landing pad (RPLP)
# Experimental: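 LABEL-seq trans screen in HEK293 landing-pad cells. Each de novo designed 100-aa effector handle, binding the indicated effector (E3 ligase, DUB or autophagy protein), is fused to a constant NbALFA target handle and induced with 2 ug/mL doxycycline. A FLAG-MCP-GCK-ALFA target and a Myc-MCP standard reporter were transfected, and after 48 h circRNA barcodes were recovered by anti-FLAG and anti-Myc IP and sequenced. The value is the median across barcodes (at least 3 per design) of log2(FLAG/Myc read-proportion ratio), with the two transfection replicates pooled. Negative values mean degradation and positive values mean stabilisation of the target.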
row,Binder,median log2 fold change
1,B1,-0.228
2,B2,-0.0369
3,B3,0.23
4,B4,0.0626
5,B5,0.0889
6,B6,-0.276
7,B7,-0.563
8,B8,-0.161
9,B9,-0.157
10,B10,0.00902
11,B11,0.0101
12,B12,0.0418
13,B13,-0.106
14,B14,0.11
15,B15,-0.0307
16,B16,-0.133
